High-throughput results: PubChem, National Center for Advancing Translational Sciences (NCATS)
Only some compounds are listed: those with a hit (about 11% of all), similar ones and a draw of the others.
3T3 cytotox: cytotoxic compounds in NIH 3T3 cells | NIH 3T3 viability, CellTiter-Glo ATP luminescence, 48-72 h | Potency, µM (top dose mostly 96.7 µM), without a hit: at the highest dose activity change, negative = cytotoxicity, actives largely listed as inhibitors | hit rate 4.3% among 94,000 | AID 1345082; further: nearly all actives have a fitted effect of over 55% in size
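Viability of NIH 3T3 cells after 48 or 72 hr compound treatment at 37 °C was assessed by CellTiter-Glo, with luminescence imaged following a 10 min room-temperature step.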
HEK cytotox: kills HEK 293 cells; HEK 293 viability, ATP luminescence (CellTiter-Glo), 48-72 h; Potency, µM (series often up to 115 µM), inactives show top-dose activity change, negative = cytotoxicity, most hits filed as inhibitors; hit rate 6.6% among 94,000; AID 1345083; further: nearly all actives have a fitted effect of over 60% in size
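HEK 293 seeded at 250 cells/well receive compound via pintool. After 48 or 72 hr at 37 degree Celsius, 5% CO2 and 95% humidity, CellTiter-Glo is dispensed and luminescence read following 10 min at room temperature.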
NPR1 antag: antagonists of human natriuretic peptide receptor Npr1. Potency, µM (series often up to 46.3 µM), inactives show top-dose activity change, negative = inhibition, hits mostly inhibitors. hit rate 1.6% among 76,000. P16066. AID 1347048. HEK293 hNpr1 GloSensor cGMP, ANP-stimulated luminescence; calls by dose curve; further: nearly all actives have a fitted effect of over 60% in size
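Compound pre-incubated 30 min at room temperature on GloSensor-loaded HEK293 cells stably carrying hNpr1 and the pGS-40F cGMP biosensor. Stimulation uses hNppA at 0.1 nM final; luminescence is taken at baseline and 20 min post-agonist.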
Luciferase inh: Photinus pyralis luciferase inhibition; P08659; purified P. pyralis luciferase, luminescence, biochemical; Potency, µM (top dose mostly 115 µM), hits mostly inhibitors; hit rate 2.5% among 76,000; further: nearly all actives have a fitted effect of over 65% in size
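Purified 10nM P. pyralis luciferase with 10uM D-luciferin and 10uM ATP in 50mM Tris acetate pH 7.5, 10mM Mg acetate, 0.01% Tween-20, 0.05% BSA. qHTS titration; luminescence read by CCD imager.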
Active calls of the source: *; i = inactive; ? = inconclusive; / = no result given; ! = not active in a repeat; [ ] = remark or other dose. Unless noted, the call rests on the fitted dose curve; in most records, active means well fitted curve in the direction sought with a large enough effect; inconclusive means small, poorly fitted or top-dose-only effect, or another doubt; inactive means no such curve, though single readings can be large; an effect the other way counts as inactive or inconclusive. On the % scale 0 is the no-effect control and ±100 the full control effect; potency means the concentration at half of the fitted maximal effect.

SMILES	3T3 cytotox	HEK cytotox	NPR1 antag	Luciferase inh
O=C(Nc1ccc(Cl)cc1)N1Cc2[nH]cnc2C[C@H]1c1nc(-c2ccc(F)c(Cl)c2)no1	25µM*	?	?	7.9µM*
CCCC1=Nc2cc(C(=O)NCCc3ccc(OC)c(OC)c3)ccc2Sc2ccc(C)cc21	?	?	-12%	i
COc1ccc(CN2CC(CN[S+](=O)([O-])c3ccccc3)C3(C2)CN(c2ccccc2)C3)cc1O (stereo not drawn)	22µM*	?	-11%	i
COc1cncc(Nc2ncc(-c3ccccc3OC)c3c2OCC3)c1	71µM*	?	-4%[70.6 µM]	i
CCOCCCNC(=O)C1CCCN1Cc1ccc(-c2cncnc2)cc1 (stereo not drawn)	-4%	i	/	/
NCCCC(=O)N1CCC2(CC1)CN(C(=O)c1ccc(Cl)cc1)CCO2	32µM*	3%	/	/
Clc1ccc(Cn2ccnc2-c2cc3n(n2)CCCNC3)cc1Cl	25µM*	?	-4%	i
O=C(NCCc1ccc(Cl)cc1)c1ccc2nnc(-c3cc(C(F)(F)F)cc(C(F)(F)F)c3)n2c1	25µM*	20µM*	/	/
O=C(c1ccccn1)N1CCC2(CC1)CC(c1cccc(C(F)(F)F)c1)=NO2	-28%	?	/	/
CCCCCN(CCC(=O)NCCC(C)C)C(=O)c1cc(C)oc1C	?	28µM*	-23%	i
CSc1cccc(NC(=O)Cn2c(C)cc3nc4n(c(=O)c32)CCCCC4)c1	-17%	-10%	7%	i
N#Cc1cccnc1-c1ccc(C(=O)N2CCC(N[S+](=O)([O-])c3ccccc3)CC2)cc1	-29%	-23%	/	/
Cc1ccccc1C(=O)N1CCC2(C1)C(=O)N(CCc1ccccc1)c1ccccc12 (stereo not drawn)	?	40µM*!	-2%	i
Cn1ncc2c(C(=O)NCc3ccc4c(c3)OCO4)cc(-c3ccccc3C(F)(F)F)nc21	?	35µM*	/	/
CN1Cc2ccc(NCc3ccccc3)nc2C(C)(C(=O)NCc2cccnc2)C1 (stereo not drawn)	?	?	-8%[70.6 µM]	i
CCc1ccccc1NC(=O)N1CCC(N(CCC(C)C)C2CCOCC2)CC1	-11%	10%	0%	i
Cn1cc(CN2CCC(C(=O)N3CCCC3)CC2)c(-c2ccc(C3CCCCC3)cc2)n1	-1%	-11%	3%	i
Cc1nn(-c2ccc(C(C)C)cc2)c(C)c1[C@@H]1C=C[C@@H](NCc2ccccc2)C1	11µM*	25µM*	-13%[70.6 µM]	63µM*
CC(C)(C)OCC(O)CN1CCC(=O)N(CC2CC2)Cc2ccccc21 (stereo not drawn)	-21%	?	/	/
O=C(c1ccc2c(c1)OCO2)N1CCCN(c2cc(-c3ccc(Cl)cc3)[nH]n2)CC1	?	?	-30%	i
COc1cccc(-c2ccc(CN3CCCC(NC(=O)Nc4ccccc4)C3)cc2)c1 (stereo not drawn)	22µM*	?	/	/
O=C1NC2(CCN(Cc3ccc(C(F)(F)F)cc3)CC2)COc2ccccc21	-12%	?	-18%	i
O=[S+]([O-])(Nc1nncs1)c1ccc2c(c1)OCCN(Cc1ccccc1)C2	?	-5%[172 µM]	/	i
CCCCN(CCC(=O)NCCc1ccccc1)C(=O)c1cc(C)oc1C	35µM*	14µM*	?	i
CCOC1CCOC2(CCN(C(=O)Nc3ccc(C)c(C)c3)CC2)C1 (stereo not drawn)	-20%	-28%	/	/
SMILES	3T3 cytotox	HEK cytotox	NPR1 antag	Luciferase inh
CCN(C)C(=O)CCc1c(C)nn(-c2cccc(C)c2)c1Oc1ccccc1	35µM*	40µM*	-21%	i
COc1ccc(N2CCN(c3nc(C(=O)NCc4ccccc4C)cs3)CC2)cc1	?	28µM*	-28%	i
O=c1n(CC2CC2)nc2n1CCC(NS(=O)(=O)c1ccc3c(c1)OCCO3)CC2 (stereo not drawn)	-15%	-11%	/	/
COc1ccc(NC(=O)c2ccc3c(c2)C2(CCCN(C)C2)CN3Cc2cccnc2)cc1 (stereo not drawn)	32µM*	-14%	1%	i
COc1ccc(C)cc1-c1ccc(COc2ccc3c(cnn3CCC(=O)O)c2)cc1	-16%[138 µM]	?	-1%[70.6 µM]	i
O=C(Nc1cccc(-c2nnc3n2CCCC3)c1)C1CCCCC1	-21%	-2%	-8%	i
C1CCC(c2nc(CCOCC3CCCC3)no2)NC1 (stereo not drawn)	-20%	-38%	-16%	i
COCC1CN(S(=O)(=O)Cc2ccc(C)c(C)c2)CC12CCNCC2 (stereo not drawn)	-7%	-4%	2%	i
CC(=O)NC[C@H]1Cn2cc(-c3ccccc3)nc2CO1	i	i	5%[70.6 µM]	?
CN(Cc1cccc2cnccc12)C(=O)COc1ccc(Cl)cc1Cl	?	45µM*	?	i
CC(=O)N1CCN(c2ccnc(-c3nnc(C)n3-c3ccccc3)c2)CC1	89µM*	2%[172 µM]	-1%[70.6 µM]	i
COc1ccc2c(c1)OC[C@@H]1CN(C)C(=O)CCN(C(=O)OCC(C)C)[C@H]21	?	-10%	/	/
Cc1cccc(NC(=O)N2CCC3(CC2)C(=O)N(c2cccc(F)c2)C3c2ccccc2)c1 (stereo not drawn)	-29%	-18%	/	/
c1ccc(CCn2cnc3cccnc32)cc1	-29%[174 µM]	-26%[230 µM]	-2%[70.6 µM]	40µM*
O=C(c1nnc(CN2CCOCC2)n1-c1ccccc1)N1CCC[C@@H]1C(c1ccccc1)c1ccccc1	?	?	-2%	i
CCC(C)C(=O)N1CCC2(CC1)NCCc1c2[nH]c2ccc(OC)cc12 (stereo not drawn)	-31%	?	3%	i
NC[C@H]1O[C@H](Cc2cc(-c3cccc(O)c3)on2)CC[C@@H]1O	i	3%[172 µM]	2.5µM*	56µM*
COc1ccc2nc(C[C@@H]3C[C@@H](C(C)C)[C@H](CNCc4ccccc4)C=C3C)[nH]c2c1	50µM*	45µM*	-18%[70.6 µM]	i
CCc1ccccc1NC(=O)Cn1c(-c2ccc(F)cc2)nc(C)cc1=O	-21%	-2%	-1%	i
Fc1ccc(-c2cnc3n2C[C@H](CNCc2ccccn2)OC3)cc1	-19%[138 µM]	?	-4%[70.6 µM]	i
COC1CCCN(c2cc(-c3cccnc3)nc3c(C)noc23)C1 (stereo not drawn)	35µM*	?	-3%[70.6 µM]	i
CC1CCN(C(=O)c2ccccc2OCC2CCCN(Cc3nccs3)C2)CC1 (stereo not drawn)	-26%	?	-18%	i
O=c1c2nc(-c3ccc(O)c(F)c3)ccc2ncn1-c1ccccc1	?	-15%[172 µM]	8%[70.6 µM]	?
O=C(COc1ccccc1)Nc1ccc([C@@H](O)[C@H]2COCC(=O)N2CCCc2ccccc2)cc1	?	79µM*	4%	i
CC(C)c1noc(CC2CCN(C(=O)c3ccc(F)cc3Cl)CC2)n1	i	?	?	i
O=C(c1ccsc1)N1CCC2(CC1)NC(=O)N(Cc1cccc(Cl)c1)C2=O	28µM*	?	?	i
CC(C)N1CCC(N2CCCC(N3CCN(c4cccc(C(F)(F)F)c4)CC3)C2)CC1 (stereo not drawn)	?	20µM*	6%	i
COC(=O)[C@@H]1Cc2ncn(C(C)C)c2CN1C(=O)c1ccc(C(F)(F)F)cc1	-13%[174 µM]	i	3%[70.6 µM]	i
